Bioassay records: PubChem, several laboratories
Hits are enriched below; roughly 1.8% of the tested compounds scored in any of these assays.
TLR4 MyD88 comp – TLR4-MyD88 interaction inhibition in cells | HeLa CL3-4 TLR4/MyD88 BLA complementation, FRET ratio | inhibition, % at 8.4 µM | 200,000 compounds, 0.18% hits | AID 861; in the data active means inhibition above about 25%;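 further: 0% = vehicle and 100% = reference inhibitor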
LANA-H2B inh – blocks KSHV LANA binding to histone H2A/H2B. cell-free LANA-H2A/H2B peptide, fluorescence polarization. 320,000 compounds, 0.6% hits. inhibition, % (concentration not given with the values). AID 2629; in the data active means inhibition mostly above about 10%, no sharp cut-off; inactive means mostly below about 6.7%
HTR2A ag – mouse HTR2A agonism via beta-arrestin recruitment; P35363; CHO-K1 mHTR2A beta-arrestin complementation, luminescence; percent of 30 µM serotonin response; activation, % at 7.6 µM; 360,000 compounds, 0.66% hits;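 active means activation above a run cutoff, the mean activation of all tested compounds plus 3 SD, cut at about 14% in these data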;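 further: 0% = plate median of compound wells and 100% = 30 µM serotonin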
Target sequence (P35363 whole entry, looked up): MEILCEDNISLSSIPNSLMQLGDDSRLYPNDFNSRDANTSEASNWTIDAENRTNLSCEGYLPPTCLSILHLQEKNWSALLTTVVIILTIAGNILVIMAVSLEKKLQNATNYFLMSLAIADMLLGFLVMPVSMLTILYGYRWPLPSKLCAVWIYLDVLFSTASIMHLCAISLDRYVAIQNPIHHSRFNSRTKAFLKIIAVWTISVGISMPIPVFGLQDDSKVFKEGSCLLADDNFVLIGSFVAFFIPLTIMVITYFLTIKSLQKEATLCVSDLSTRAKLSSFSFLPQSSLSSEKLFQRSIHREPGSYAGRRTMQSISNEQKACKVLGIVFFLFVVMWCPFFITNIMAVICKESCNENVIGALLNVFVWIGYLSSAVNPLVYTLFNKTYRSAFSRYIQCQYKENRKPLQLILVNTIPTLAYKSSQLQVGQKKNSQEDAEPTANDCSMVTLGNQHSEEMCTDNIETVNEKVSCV
NOD2-RIPK2 inh – inhibitors of human NOD2-RIPK2 interaction | O43353 | CHO BLA complementation NOD2-RIPK2, CCF4 ratio | inhibition, % at 4.98 µM | 360,000 compounds, 0.38% hits; in the data active means inhibition above about 21%;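 further: 0% = vehicle only and 100% = reference blocker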
Rtt109 Vps75 – C. albicans Rtt109 histone acetyltransferase inhibition; Q5AAJ8; purified Rtt109/Vps75, ThioGlo CoA-SH fluorescence, 4 h; inhibition, % at 34.9 µM; 330,000 compounds, 0.16% hits;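 active means inhibition of at least 50% in every replicate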
TLR9-MyD88 inh – blocks human TLR9 binding to MyD88; 340,000 compounds, 0.21% hits; CHO BLA complementation TLR9-MyD88, CCF4 FRET ratio; inhibition, % at 4.98 µM;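 active means inhibition above the mean over all tested compounds plus 3 SD, cut at about 21% in these data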;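 further: 0% = DMSO only wells and 100% = clavulanate BLA inhibitor control wells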
TLR4 MyD88 cnf – confirmation of human TLR4-MyD88 binding inhibitors | AID 941 | shares compounds with TLR4 MyD88 comp | inhibition, % at 8.4 µM | 350 compounds, 50% hits | HeLa CL3-4 BLA complementation, CCF4 FRET ratio;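 active means mean inhibition across three repeat runs above about 25% carried over from the earlier screen, limit read from the data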;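 further: plate controls were DMSO only for no effect and clavulanic acid blocking BLA at full dose for full effect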
BLA inhibitor ct – beta-lactamase inhibition flagged in TLR4-MyD88 counter-screen; shares compounds with TLR4 MyD88 comp; inhibition, % at 8.4 µM; 350 compounds, 63% hits; HeLa BLA reporter, CCF4 FRET ratio;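 active means mean inhibition over three repeats above about 26% taken from the earlier screen, limit read from the data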;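 further: HeLa cells stably expressing beta-lactamase reporter as counterscreen for TLR4-MyD88 inhibitors; 0% = DMSO and 100% = clavulanic acid full inhibition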
* marks the source's active call; other numbers are inactive results; . = no result shown.

SMILES	TLR4 MyD88 comp	LANA-H2B inh	HTR2A ag	NOD2-RIPK2 inh	Rtt109 Vps75	TLR9-MyD88 inh	TLR4 MyD88 cnf	BLA inhibitor ct
CCN(CC)c1ccc(/C=C/c2nc3ccccc3s2)cc1	56.4*	-8.0	.	.	.	.	48.0*	75.7*
CCc1nnc(SCC(=O)Nc2ccc(F)cc2)o1	.	1.1	-1.2	-4.1	2.1	-2.9	.	.
O=C(CSc1nnc(CNC(=O)c2c(F)cccc2Cl)o1)c1ccccc1	26.6*	1.9	-1.4	4.8	-4.5	3.5	-0.2	6.7
CC(C)c1onc(C(=O)N2CCC(C(N)=O)CC2)c1[N+](=O)[O-]	.	-5.0	2.2	-7.5	-1.4	-2.7	.	.
O=C(NCc1ccco1)c1ccccc1F	26.5*	2.0	2.3	1.4	-3.7	-5.3	-2.6	4.1
CCOC(=O)C1=C(CSc2nc(-c3ccccc3)ccc2C#N)OC(N)=C(C#N)C1c1ccc(OC)cc1 (stereo unspecified)	26.4*	-7.4	0.0	16.8	-3.0	6.9	15.2	24.1
CC(C)n1nnnc1C1c2ccccc2C(=O)N1C1CC1 (stereo unspecified)	.	.	6.0	-1.7	.	.	.	.
CCNC(=O)CC1C(=O)N(c2cccc(OC)c2)C(=O)N1CCOC (stereo unspecified)	25.2*	-0.6	3.2	1.7	12.0	-10.5	-0.5	1.4
COC(=O)c1ccc(-c2sc3nc(N4CCOCC4)c4c(c3c2N)CCCC4)o1	27.5*	1.4	.	.	.	.	23.8	51.9*
O=C1C=C(OCCF)CC(c2ccc(Br)cc2)O1 (stereo unspecified)	.	.	-7.8	3.5	.	.	.	.
Cn1c(Cl)cnc1C1CC(=O)c2cc(Cl)ccc2O1 (stereo unspecified)	26.9*	1.7	-4.9	4.5	-6.6	3.0	-7.0	-16.8
CCC1=C(OC(=O)N(CC)CC)N2C(=O)OC(=NCC3CC3)[C@]2(C)[C@H]2C1=CC[C@H]1C(=O)N(C)C(=O)[C@H]12	.	-0.1	5.2	0.0	-3.0	-8.7	.	.
CCOC(=O)Cc1csc(NC(=O)Cc2cccs2)n1	26.2*	0.4	-1.0	5.0	-9.4	3.0	-6.0	-2.0
COc1ccccc1NC(=O)CCn1c(=S)oc2ccccc21	.	2.3	-5.7	-3.9	4.2	-0.9	.	.
O=C(C(Cl)c1ccccc1)N1CCOCC1 (stereo unspecified)	.	-5.5	-6.3	-16.3	-7.5	3.0	.	.
C#CCOCCOCCOCCNc1nc(N2CCN(C(=O)CCCCCCCCCCNC(=O)[C@@H](CCSC)n3cc(CCO)nn3)CC2)nc(N2CCN(C(=O)CCCCCCCCCCNC(=O)[C@H]([C@@H](C)CC)n3cc(CCCCCN)nn3)CC2)n1	.	7.0	.	.	.	.	.	.
Cc1cccc(N2C(=O)/C(=C\c3ccc(C(=O)O)cc3)c3ccccc3C2=O)c1	44.7*	-6.4	2.5	3.7	-9.7	19.4	31.8*	35.4*
O=C(COC(=O)c1c2c(nc3ccccc13)/C(=C/c1ccco1)CC2)NC1CCCC1	45.1*	.	-0.2	1.7	-13.8	18.7	44.5*	69.1*
CC1Oc2ccc(C#N)cc2N(Cc2ccccc2OC(F)(F)F)C1=O (stereo unspecified)	.	.	5.8	-6.5	.	.	.	.
O=C(CCCn1c(=O)[nH]c2ccsc2c1=O)N1CCN(Cc2ccc3c(c2)OCO3)CC1	26.4*	-1.5	5.0	1.4	6.7	-2.5	-1.5	7.3
CC(C)OC(=O)/C(C#N)=C/c1ccc(-c2ccc(SC(F)F)cc2)o1	25.7*	-17.5	-0.1	0.1	0.8	-0.4	3.5	21.1
O=C(Nc1nc(-c2ccccc2)cs1)c1ccccc1NS(=O)(=O)c1ccc(F)cc1	26.0*	-1.4	3.6	2.6	10.2	5.3	3.3	4.4
O=C(/C=C/c1ccc(N2CCC(c3ccccc3)=N2)cc1)c1ccccc1	37.5*	-0.2	.	.	.	.	19.1	12.1
FC(F)(F)c1ccc(/C=N/n2c(C3CCCCC3)n[nH]c2=S)cc1	.	-7.3	5.5	0.7	-0.8	-8.4	.	.
CCN(CC)c1ccc2cc(-c3nc4ccccc4[nH]3)c(=O)oc2c1	39.6*	26.9*	0.0	44.7*	7.9	37.1*	64.1*	78.3*
SMILES	TLR4 MyD88 comp	LANA-H2B inh	HTR2A ag	NOD2-RIPK2 inh	Rtt109 Vps75	TLR9-MyD88 inh	TLR4 MyD88 cnf	BLA inhibitor ct
O=C(COC(=O)CCC1CCCC1)Nc1ccc(F)cc1Cl	.	6.3	9.6	-9.8	7.1	-12.8	.	.
Cc1ccc(N=Cc2sc(O)c3ccccc23)c(C)c1	25.1*	-10.2	-2.7	-4.1	2.8	4.9	18.5	37.1*
CCN(CC)c1ccc2cc(-c3nc(-c4ccc(OC)cc4)cs3)c(=O)oc2c1	79.6*	8.5	.	.	.	.	89.7*	115.2*
CSCCNCc1c(C(=O)N2CCOCC2)nc2c(C)cccn12	-16.5	-12.2	2.0	-4.7	1.6	6.1	.	.
Cc1nc(NC(=O)C(C)(C)C)sc1C(=O)Cn1cc(-c2ccc(C(C)(C)C)cc2)nn1	.	.	6.1	6.8	.	.	.	.
COC(=O)C[C@H]1C=C[C@H](NC(=O)c2ccccn2)[C@@H](CO)O1	.	.	3.3	-13.7	.	.	.	.
CCCCCCn1c(=O)n2n(c1=O)[C@@H]1CN(S(=O)(=O)c3ccc(C)cc3)C[C@]1(O)[C@@H](OC(=O)Nc1c(C)noc1C)C2	.	.	-0.5	5.1	.	-5.4	.	.
CC1(C(=O)NC2CCN(Cc3ccccc3)CC2)CCN1Cc1cc2ccccc2o1 (stereo unspecified)	.	.	-9.7	-18.6	.	.	.	.
NC(=S)N/N=C/c1c(O)ccc2ccccc12	.	-4.0	-5.1	15.9	9.3	11.2	.	.
Cc1nc(N/N=C/c2cccc([N+](=O)[O-])c2)cc(N2CCCCC2)n1	.	.	1.4	-1.4	.	-3.8	.	.
CCN1CCN(c2cc(C)c3cc(NC(=S)N4CCN(c5ccccc5)CC4)ccc3n2)CC1	25.7*	-4.6	-8.2	8.6	-3.4	12.2	25.4*	37.1*
CC1CCCCC1NC(=O)COC(=O)c1c2c(nc3ccccc13)/C(=C/c1ccco1)CC2 (stereo unspecified)	60.6*	5.0	2.1	8.7	-0.4	-11.9	49.2*	85.1*
COCCNc1nc(SCC(=O)N2CCN(c3ccccc3OC)CC2)nc2ccccc12	25.1*	-1.3	-3.6	-2.9	5.3	0.6	-6.6	-2.7
Cc1ccc2nc(Cl)c(/C=N/Nc3nc(C)cc(C)n3)c(=O)n2c1	33.3*	.	-5.6	18.6	-2.5	5.3	22.7	27.6*
